Source: article PMC4336329 (PLoS ONE, 2015)
About 14,000 (4.5%) of roughly 310,000 compounds showed an effect of 50% or more. The effect is printed as a negative number. Shown is part of a subset that was picked to be rich in strong results.

molecular target: human ether-à-go-go-related gene (hERG) potassium channel (human, UniProt Q12809); assay: primary screen, population patch clamp on CHO cells stably expressing hERG; higher = less effect of the substance
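Also: peak tail current of the secondary pulse compared with the same well before compound.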

Chain of human ether-à-go-go-related gene (hERG) potassium channel (Q12809 whole entry, looked up): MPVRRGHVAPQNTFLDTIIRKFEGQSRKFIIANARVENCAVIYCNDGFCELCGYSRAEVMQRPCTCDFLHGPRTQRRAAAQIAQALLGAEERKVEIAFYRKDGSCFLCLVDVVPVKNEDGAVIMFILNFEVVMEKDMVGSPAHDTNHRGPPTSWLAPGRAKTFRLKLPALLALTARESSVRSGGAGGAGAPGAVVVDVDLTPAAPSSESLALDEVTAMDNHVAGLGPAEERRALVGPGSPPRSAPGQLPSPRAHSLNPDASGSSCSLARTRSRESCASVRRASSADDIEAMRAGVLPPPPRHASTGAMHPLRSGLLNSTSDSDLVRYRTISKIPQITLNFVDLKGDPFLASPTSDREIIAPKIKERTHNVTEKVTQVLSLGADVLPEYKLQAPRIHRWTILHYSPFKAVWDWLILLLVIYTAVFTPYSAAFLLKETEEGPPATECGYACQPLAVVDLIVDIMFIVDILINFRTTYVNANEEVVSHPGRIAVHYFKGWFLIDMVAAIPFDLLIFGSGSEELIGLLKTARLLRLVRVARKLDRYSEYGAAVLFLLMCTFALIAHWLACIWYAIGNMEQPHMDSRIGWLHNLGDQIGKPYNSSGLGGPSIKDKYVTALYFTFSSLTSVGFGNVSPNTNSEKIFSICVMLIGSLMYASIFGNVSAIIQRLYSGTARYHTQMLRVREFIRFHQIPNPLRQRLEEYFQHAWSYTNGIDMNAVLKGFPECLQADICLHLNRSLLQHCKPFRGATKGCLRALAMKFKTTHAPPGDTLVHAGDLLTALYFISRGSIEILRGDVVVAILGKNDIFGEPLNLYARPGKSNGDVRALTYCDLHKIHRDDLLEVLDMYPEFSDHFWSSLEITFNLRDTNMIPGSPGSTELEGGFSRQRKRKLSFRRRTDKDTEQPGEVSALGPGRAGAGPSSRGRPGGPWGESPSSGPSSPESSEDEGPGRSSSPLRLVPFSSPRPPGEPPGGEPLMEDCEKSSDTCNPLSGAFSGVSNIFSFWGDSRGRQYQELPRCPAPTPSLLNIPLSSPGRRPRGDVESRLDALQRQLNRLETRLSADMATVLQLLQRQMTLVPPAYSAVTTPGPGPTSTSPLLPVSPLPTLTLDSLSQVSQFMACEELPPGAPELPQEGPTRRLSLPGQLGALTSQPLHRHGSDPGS

SMILES	hERG current change (%, negative = inhibition) at 10uM [%]
COc1ccc(C)cc1NC(=O)c1nnn(Cc2cccc(F)c2)c1N	7.11
COc1ccc(CNC(=O)c2ccc3c(c2)N(C)CCS3)cc1	-2.44
COCc1c(C(=O)Nc2ccc3nc(N4CCOCC4)sc3c2)oc2ccccc12	-31.2
CCN(CCCC(=O)c1ccc(F)cc1)CCc1ccccc1.Cl	-84.5
CC(OC(=O)c1cccc([N+](=O)[O-])c1)C(=O)NCc1ccc2c(c1)OCO2 (stereo not shown)	-11.4
Cc1ccccc1C(=O)Nc1cccc(C(=O)N/N=C/c2cc(Cl)cc([N+](=O)[O-])c2O)c1	7.34
O=C(NCC(c1ccco1)N1CCc2ccccc2C1)c1ccc(Cl)c([N+](=O)[O-])c1 (stereo not shown)	-55.5
O=C(CSc1nnc(-c2cccs2)o1)NCc1ccco1	-0.74
CCN(CC)CCCNc1nc2cc(OC)c(OC)cc2c2nc(-c3cccnc3)nn12	-2.29
CC(C)N(CCNC(=O)c1nn(Cc2ccccc2)c(=O)c2ccccc12)C(C)C	-66.1
Cc1ccc2nsnc2c1S(=O)(=O)N1CCN(C(=O)C2CCCO2)CC1 (stereo not shown)	2.61
Cc1cc(-c2csc3ncnc(N4CCN(C)CC4)c23)cc(C)c1C	-65.2
COc1ccc(CN2CCN(CCCCOc3ccc(Cl)cc3)CC2)c(OC)c1OC.O=C(O)C(=O)O	-74.4
CCN(CC)CCNC(=O)c1ccc(CS(=O)(=O)c2ccccc2C)o1	-24
CC1(C)CN(c2cccc(Br)c2)C1=O	7.96
OC(CN1CCN(Cc2ccccc2)CC1)c1ccccc1 (stereo not shown)	-30.3
Cc1ccc(S(=O)(=O)N2CCC(C(=O)NNC(=O)c3ccccc3)CC2)cc1	18.9
CCOc1cc(/C=C2\COc3ccccc3C2=O)ccc1OCC(=O)N(C)C	-10.3
O=C(NCCCc1ccccc1)c1cccc([N+](=O)[O-])c1	-23
Cc1ccc(-n2cc(CN(C)Cc3nccn3C)c(-c3cccc(C)c3)n2)cc1	-16.1
CCOc1ccc(OCCOc2cccc(C(F)(F)F)c2)cc1	9.77
CC(=O)N1CCC(=NNc2ncc(C(F)(F)F)cc2Cl)CC1	2.73
CCC(CC)C1C(C#N)=C(N)Oc2cc(C)oc(=O)c21 (stereo not shown)	-12.7

SMILES	hERG current change (%, negative = inhibition) at 10uM [%]
O=C(CN1C(=O)NC2(CCCc3ccccc32)C1=O)NCc1cccs1 (stereo not shown)	6.2
Cc1ccc(-n2nnc3ccccc3c2=O)cc1C	-2.63
COCc1cc(CN2CCCC(C(=O)Nc3cccc(-n4cnnn4)c3)C2)ccc1OC (stereo not shown)	-6.58
COCCCN(C(C)=O)c1nc(-c2ccccc2)cs1	-23.4
Cc1nn(-c2cccc(Cl)c2)c2nc(-c3ccco3)cc(C(=O)O)c12	19
OCCc1ccc(-c2ccc(Cl)cc2)o1	7.65
CN(C)C(=O)c1cc(C(=O)c2ccccc2Cl)c[nH]1	11.8
CN(c1ccccc1)c1ccc(/C=C(\CCC(=O)O)c2nc3ccccc3s2)cc1[N+](=O)[O-]	44.6
Cc1ccc(CNC(=O)CNS(=O)(=O)c2ccc(Br)s2)cc1	-0.279
CCN(CC(=O)Nc1c(F)cccc1F)C(=O)c1ccc2c(c1)S(=O)(=O)N=C1CCCCCN12	9.69
O=C(OCC(=O)N1CCc2ccccc2C1)c1ccc(Cl)c([N+](=O)[O-])c1	-20.7
CCOC(=O)c1sc(NC(=O)CCCn2nc([N+](=O)[O-])c(Cl)c2C)c(C(=O)OCC)c1C	-3.72
COC(=O)c1cc(NC(=O)c2cccnc2)cc(C(=O)OC)c1	11
CCOC(=O)c1sc(N(Cc2ccccc2)C(=O)COC(=O)c2ccccc2O)nc1C	-5.14
c1ccc(Cn2c(SCc3nc4ccccc4s3)nnc2-c2ccco2)cc1	-34.1
CCN1CCN(c2cc(C)c3cc(NC(=O)c4cccs4)ccc3n2)CC1	-55.1
CC(C)c1ccc(NC(=O)C2CCN(C(=O)[C@@H]3Cc4ccccc4CN3)CC2)cc1	-67.4
O=C(c1cn(Cc2ccccc2)c2ccccc12)C1CC1	7.67
CC(=O)Nc1ccc(OS(=O)(=O)c2cc(Cl)ccc2C)cc1	-6.02
C=CCc1ccc(OCC(O)CN2CCN(Cc3ccc(Cl)cc3)CC2)c(OC)c1.Cl (stereo not shown)	-75.7
Cc1cccc(C2N(c3ccc(F)cc3)C(=O)C3CCCN32)c1 (stereo not shown)	-12.3
O=C(O)CCCn1cc(NC(=O)c2ccco2)cn1	26.7
CC(C)n1cc([C@@H]2C[C@H]3CN(Cc4cccc(Cl)c4)C(=O)[C@]34CCCN24)cn1	-33.7

SMILES	hERG current change (%, negative = inhibition) at 10uM [%]
Cc1cc(C(=O)CN2C(=O)NC3(CCCCC3)C2=O)c(C)n1C	-10.3
COc1ccc(CCN(C)C(=O)C2CCN(Cc3cccc(OC)c3OC)CC2)cc1OC.O=C(O)C(=O)O	-3.13
CN1CCC(OC(=O)COc2ccccc2)CC1.Cl	15.1
CCCN1C2=C(C(=O)CCC2)C(c2ccc(O)c(Br)c2)C2=C1CCCC2=O	-18.1
CCCN=Cc1c(CCC)[nH]n(-c2nc3ccccc3s2)c1=O	-66.9
Cc1ccc2c(c1)N(C(=O)CCC(=O)NCCCN1CCOCC1)CC(C)O2 (stereo not shown)	-13.5
CCCCCN(C(=O)CCC(=O)OCC(=O)c1ccc(F)c(F)c1)c1c(N)n(CCCC)c(=O)[nH]c1=O	-33.7
CC1CCC(C(C)C)C(OCC(O)CN2CCCC(C)C2)C1.Cl (stereo not shown)	-31.6
CC1CCN(CCCNC(=O)CN2C(=O)CSc3ccc(S(=O)(=O)N4CCC(C)CC4)cc32)CC1	-54.5
Cc1c(Cl)c([N+](=O)[O-])nn1Cc1ccc(C(=O)N/N=C\c2cc(Cl)ccc2O)o1	14.9
CCOC(=O)C1CCCN(c2c(N3CCN(C4CCCCC4)CC3)c(=O)c2=O)C1 (stereo not shown)	-55.8
Cc1cc(C)n2nc(CCc3ccccc3)nc2n1	-12.8
CCOc1cccc(CN2CCCC(N3CCN(c4cccc(Cl)c4)CC3)C2)c1O (stereo not shown)	-58.7
COc1cc(/C=C2\C(=O)N(CCC#N)N=C2C)ccc1OCC(=O)Nc1ccccc1	-7.3
COc1cc(CN2CCCCCC2)c([N+](=O)[O-])cc1OC	3.94
CC1(C)c2[nH]c3ccccc3c2C[C@H]2C(=O)N(N)CC(=O)N21.Cl	19
CCOc1cc(N2CCOCC2)c(OCC)cc1NC(=O)CN1CCc2ccccc2C1	2.76
Cc1ccsc1C(=O)C1CCCN(Cc2cn(C)nc2C)C1 (stereo not shown)	-40.9
COCc1c(C(=O)N2CCN(Cc3ccc(C#N)cc3)CC2)oc2ccccc12	-70.2
FC(F)(F)c1cccc(Cc2noc(CN3CCCC3)n2)c1	15.6
CCOc1ccc(Nc2c3ccccc3nc3ccccc23)cc1	-42.4
Cn1c2ccccc2c2nnc(SCC(N)=O)nc21	-7.5
COc1cc(/C=C/c2nc(N)nc(-c3ccccc3O)n2)cc(OC)c1OC	-3.86

SMILES	hERG current change (%, negative = inhibition) at 10uM [%]
O=C(CSc1ccc2nnc(-c3cccs3)n2n1)N1CCCC1	-43.4
COc1cccc(/C=N/NC(=O)CC(=O)NCCc2ccccc2)c1OC	6.02
CC(C)(C)NC(=O)NC(=O)COC(=O)c1cccc(F)c1	-1.01
O=C(Nc1nnc(-c2ccccc2Cl)s1)C1CCN(S(=O)(=O)c2ccc(Cl)cc2)CC1	28.1
Cc1ccc(Nc2nc(N)nc(CSC(=S)N3CCN(c4ccccc4)CC3)n2)cc1	8.32
CN(C(=O)COC(=O)c1ccc2c(c1)NC(=O)CS2)C1CCS(=O)(=O)C1 (stereo not shown)	31.3
O=C(CCC1CCCN(Cc2ccc3c(c2)OCCO3)C1)NCc1ccc(F)c(F)c1 (stereo not shown)	-61.5
N#Cc1ccc(OCC(=O)OCCCOC(=O)COc2ccc(C#N)cc2)cc1	-66.8
CC(C)OC(=O)/C(C#N)=C\c1cccnc1	26.3
CN(C)S(=O)(=O)c1cccc(C(=O)OCC(=O)Nc2sccc2C#N)c1	-2.79
CCc1ccccc1NC(=O)CN(C)S(=O)(=O)c1ccc(-c2ccc(=O)[nH]n2)s1	-74.8
CCCCN(C)C(=O)C1CCN(Cc2ccc(OCc3ccccc3)cc2)CC1.O=C(O)C(=O)O	-73.4
COc1ccccc1-n1c(SCC(=O)NC2CCS(=O)(=O)C2)nc2cc([N+](=O)[O-])ccc21 (stereo not shown)	-16.2
COc1cccc(N2CCN(CC(=O)Nc3ccccc3C(=O)NCc3ccccc3)CC2)c1	-60.9
O=C(COC(=O)c1cccc(-n2cnnn2)c1)c1ccc(F)cc1	-0.561
Cc1ccc(CSCC(=O)N(C)CC(=O)Nc2cccc(F)c2)cc1	-17.5
COc1ccc(NC(=O)C(=O)NCCN2CCN(C(=O)c3cccc(Br)c3)CC2)cc1	-31
O=C(CCc1nc2ccccc2n1-c1ccccc1)NCCO	6.97
CCc1nnc(NC(=O)C2CC(=O)N(c3ccc4c(c3)OCCO4)C2)s1 (stereo not shown)	4.32
CCOC(=O)N1CCN(S(=O)(=O)c2ccc(C)cc2)C1c1ccc(OC)cc1 (stereo not shown)	-11.9
CCOC(=O)N1CCN(S(=O)(=O)c2ccc(C(=O)N(CCN(C)C)c3nc4ccc(Cl)cc4s3)cc2)CC1.Cl	-28.5
CCCNC(=O)C1CCN(c2nc(C)cc(C)n2)CC1	0.749
